# PubChem BioAssay AID1345082 (National Center for Advancing Translational Sciences (NCATS), 2018)
# Out of some 94,000 compounds screened, about 4,000 (4.3%) were called active. Inconclusive results (about 29%) are left out. Many of the other results were omitted from the sample, so actives are more common in it than they were. Values without a mark were called inactive. The call rests on the fitted dose curve; in most records, active means well fitted inhibition curve with a large enough effect; inconclusive means small, poorly fitted or top-dose-only effect; inactive means no such curve, though single readings can be large or run the other way.
# Assay: Cytotoxic Profiling in NIH 3T3 Cell Line of Diverse Libraries Using Quantitative High-Throughput Screening; further: nearly all actives have a fitted effect of over 55% in size
# Conditions: NIH 3T3 viability, CellTiter-Glo ATP luminescence, 48-72 h; series mostly up to 96.7 µM; activity change, negative = cytotoxicity: at the top concentration
# Text: Cell-based phenotypic screening is a commonly used approach to discover biological pathways, novel drug targets, chemical probes and high-quality hit-to-lead molecules. Many hits identified from high-throughput screening campaign are ruled out through a series of follow-up potency, selectivity/specificity, and cytotoxicity assays. Prioritization of molecules with little or no cytotoxicity for a more in-depth downstream evaluation influence the future direction of projects, so cytotoxicity profiling of the screening libraries at early stage is essential for increasing the likelihood of candidate success. In this study, we analyzed results from a cell-based cytotoxicity screening campaign, comprising nearly 10,000 compounds in NCATS annotated libraries, and over 100,000 compounds in a diversity library, evaluated in four normal cell lines (HEK 293, NIH 3T3, CRL-7250 and HaCat) and a cancer cell line (KB 3-1, a HeLa subline) with overall screening outcomes, hit rates, pan-activity and selectivity. For the annotated library, we also examined the primary targets and mechanistic pathways regularly associated with cell death. To our knowledge, this is the first study to use high-throughput screening to profile large libraries for cytotoxicity assessment in both normal and cancer cell lines. In summary, the results generated here constitutes a valuable resource for the scientific community and provides insight on identifying cytotoxic compounds with particular mechanisms of action, and prioritizing compounds with suitable cytotoxicity profile for further evaluation.
# NIH 3T3 cells were seeded into white 1536-well plates using a Multidrop Combi peristaltic dispenser (ThermoFisher, Waltham, MA) at a density of 400 cells/well in 5 uL of medium respectively. A pintool (Kalypsys) was used to transfer 23 nL of compound solution to the 1536-well assay plates. After 48 or 72 hr incubation at 37 degree Celsius, 5% CO2 and 95% humidity, 2.5 uL of CellTiter-Glo (Promega) was dispensed into each well using a dispenser (Aspect Automation, St. Paul, MN) with solenoid valves (Lee Valves, Westbrook CT). Plates were left at room temperature for 10 min before imaging the ATP-coupled luminescence using a ViewLux microplate imager (PerkinElmer, Waltham, MA).
# On the % scale 0 is the no-effect control and ±100 the full control effect; potency means the concentration at half of the fitted maximal effect.
Structure (SMILES),Potency,"activity change, negative = cytotoxicity",outcome
O=S1(=O)NCC2(CCN(Cc3ccc(Cl)s3)C2)Oc2ncccc21 (stereo not given),,,inactive
CCOC(=O)[C@H]1CN(C(=O)c2cc3ccccc3s2)[C@]2(C)C(=O)Nc3ccccc3[C@H]12,,-34.2% [at 46.1 µM],
Cc1ccc([C@@H]2CN(Cc3ncc[nH]3)[C@@H]3C4CCN(CC4)[C@@H]32)cc1,,-1.78%,
CC(C)N1C[C@@H]2OCC(=O)N(Cc3cccnc3)[C@@H]2C1,,-15.6% [at 230 µM],
COc1ccc(CC(=O)N2Cc3ccccc3CC3(CCCN3C)C2)cc1 (stereo not given),,-27.9%,
Cc1ccc([C@@H]2CN(C(=O)c3ccco3)[C@@H]3C4CCN(CC4)[C@@H]32)cc1,,-8.11%,
CNC1CCOCC1,,-5.51% [at 230 µM],
Cc1ccccc1-c1ccc2n(c1=O)C[C@H]1C[C@@H]2CN(C(=O)CSCC(=O)O)C1,,3.5% [at 174 µM],
Cc1nc(-c2ccc(C(F)(F)F)cc2)cc([C@H]2CN3CC[C@H]2C[C@@H]3CNC(=O)c2ccco2)n1,25.1 µM (active),,
C#C[C@H]1CN2CC[C@H]1C[C@@H]2CNC(=O)C1CC1,,,inactive [at 230 µM]
Cc1nc(-c2ccc(N(C)C)cc2)cc([C@H]2CN3CC[C@H]2C[C@@H]3CNC(=O)C2CCC2)n1,89.1 µM (active),,
CCCCc1cn(C[C@H]2C[C@@H]3CCN2C[C@@H]3C(=O)NCCNC(C)=O)nn1,,-17.5% [at 174 µM],
CCCS(=O)(=O)NC[C@H]1C[C@@H]2CCN1C[C@@H]2c1cc(C2CCCC2)nn1C,,-27.6% [at 174 µM],
FC(F)(F)CN1C2CCC1CN(c1cccc(Cl)n1)C2,,-0.118%,
CC(C)NC(=O)NC[C@H]1C[C@@H]2CCN1C[C@@H]2CN1CCCC1,,,inactive [at 174 µM]
COc1ccccc1-c1cc([C@H]2CN3CC[C@H]2C[C@@H]3CNC(=O)c2ccco2)nc(C)n1,,-11.9% [at 174 µM],
CCC(CC)c1cc([C@H]2CN3CC[C@H]2C[C@@H]3CNC(=O)NCc2ccccc2)nc(-c2ccncc2)n1,20 µM (active),,
CCC(CC)c1cc([C@H]2CN3CC[C@H]2C[C@@H]3CNS(=O)(=O)Cc2ccccc2)nc(-c2ccncc2)n1,22.4 µM (active),,

Structure (SMILES),Potency,"activity change, negative = cytotoxicity",outcome
CC[C@H]1CN2CC[C@H]1C[C@@H]2CNC(=O)c1ccc(N(C)C)cc1,,2.42% [at 174 µM],
CC[C@H]1CN2CC[C@H]1C[C@@H]2CNCc1cccc(C#N)c1,,-7.23% [at 230 µM],
O=C(N1[C@H]2CC[C@@H]1c1cnc(-c3ccccc3)nc1C2)C1(c2ccccc2)CC1,,-26.1%,
COc1ccc(-c2cc([C@H]3CN4CC[C@H]3C[C@@H]4CNS(=O)(=O)Cc3ccccc3)n(C)n2)cc1OC,,-25.7%,
CN(Cc1ccccc1)C[C@H]1CN2CC[C@H]1C[C@@H]2CNC(=O)Nc1cccc(C#N)c1,100 µM (active),,
COc1ccc(-c2cc([C@H]3CN4CC[C@H]3C[C@@H]4CNC(=O)C3CC3)n(C)n2)cc1OC,,-23.3% [at 174 µM],
Cc1nc(-c2ccc(C(F)(F)F)cc2)cc([C@H]2CN3CC[C@H]2C[C@@H]3CNC(=O)C2CCC2)n1,20 µM (active),,
O=[N+]([O-])c1ccc(N2CC3CCC(C2)N3CC(F)(F)F)nc1,,,inactive
COCCC(=O)N1CCC2(CC1)c1nccn1-c1ccccc1CN2CC(C)C,,,inactive
Cc1noc(C)c1CC(=O)N1[C@H]2CC[C@@H]1c1cnc(-c3ccccc3)nc1C2,,-24.3%,
COc1ccccc1-c1cc([C@H]2CN3CC[C@H]2C[C@@H]3CNC(=O)c2ccco2)n(C)n1,,-8.76% [at 174 µM],
CC(=O)NCCNC(=O)[C@H]1CN2CCC1C[C@@H]2Cn1cc(-c2ccc(C(C)(C)C)cc2)nn1 (stereo not given in full),,-6.09%,
CN(CCc1ccccn1)C[C@H]1CN2CC[C@H]1C[C@@H]2CNC(=O)c1ccccc1,,-25% [at 174 µM],
O=C(COc1ccccc1)N1C[C@@H]2C[C@H](C1)c1c(-c3ccccc3F)ccc(=O)n1C2,,-8.23% [at 174 µM],
O=C(NC[C@H]1C[C@@H]2CCN1C[C@@H]2CN1CCN(c2ncccn2)CC1)c1ccc(C(F)(F)F)cc1,,-23.7%,
O=S(=O)(NC[C@H]1C[C@@H]2CCN1C[C@@H]2CN1CCCCC1)c1ccc(Cl)cc1,,-27.6% [at 174 µM],
C=CCN(C)C[C@H]1CN2CC[C@H]1C[C@@H]2CNC(=O)Nc1cccc(SC)c1,100 µM (active),,
